# Screening data deposited in PubChem BioAssay by The Scripps Research Institute Molecular Screening Center.
# Hits are enriched below; roughly 4.6% of the tested compounds scored in any of these assays.
# hgDAF12 agonist – H. glycines DAF-12 receptor agonists, primary screen, cell-based, luminescence, HEK293, GAL4 fusion, UAS-luciferase; actives 1.8% (n = 370,000); Nuclear hormone receptor DAF-12 (Heterodera glycines), GAL4 fusion; HEK293 GAL4-hgDAF12 UAS-luciferase reporter, agonist luminescence; normalized to butyrate control; activation, % at 6.8 µM;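 active = activation above a cutoff set at the mean of all screened compounds plus 3 SD, cut at about 10% in these data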;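 also: 0% = DMSO wells and 100% = sodium butyrate wells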
# hcDAF-12 act – H. contortus DAF-12 nuclear receptor activators, primary screen, cell-based, luminescence, HEK293, lit1-tk-luc reporter | activation, % at 6.8 µM | HEK293 hcDAF-12 lit1-tk-luc reporter; 0% DMSO, 100% Δ7-dafachronic acid | AID 652067, 2013 | actives 1.4% (n = 370,000);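 active = activation above the mean of all tested compounds plus 3 SD, cut at about 5.5% in these data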;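 also: 100% = response to 3 µM Δ7-dafachronic acid high control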
# ssDAF-12 act – S. stercoralis DAF-12 nuclear receptor activators, primary screen, cell-based, luminescence, HEK293, GRIP1 co-expression, lit1-tk-luc; Nuclear hormone receptor DAF-12 (Strongyloides stercoralis); HEK293 ssDAF-12/GRIP1 lit1-tk-luc reporter; % of 3 µM dafachronic acid response; activation, % at 6.8 µM; actives 1% (n = 370,000); AID 652126, 2013;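 active = activation above the mean over all tested compounds plus 3 SD, cut at about 0.9% in these data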;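 also: 0% = DMSO-only wells and 100% = 3 µM delta7-dafachronic acid wells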
# DAX1 inh-1 – DAX1 (NR0B1) inhibitors, primary screen, cell-based, HEK293, Gal4-DAX1, luciferase luminescence; actives 0.99% (n = 340,000); Nuclear receptor subfamily 0 group B member 1 (Homo sapiens), P51843; AID 504766, 2011; HEK293 Gal4-DAX1 luciferase reporter; inhibition, % at 6.75 µM;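 active = inhibition above the mean over all tested compounds plus 3 SD, cut at about 4.2% in these data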;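 also: 0% = DAX1-transfected cells with DMSO and 100% = empty-vector control cells with DMSO; inhibition shows as a rise in luminescence from relieved DAX1 repression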
# Target sequence (P51843 207-470 limits assumed): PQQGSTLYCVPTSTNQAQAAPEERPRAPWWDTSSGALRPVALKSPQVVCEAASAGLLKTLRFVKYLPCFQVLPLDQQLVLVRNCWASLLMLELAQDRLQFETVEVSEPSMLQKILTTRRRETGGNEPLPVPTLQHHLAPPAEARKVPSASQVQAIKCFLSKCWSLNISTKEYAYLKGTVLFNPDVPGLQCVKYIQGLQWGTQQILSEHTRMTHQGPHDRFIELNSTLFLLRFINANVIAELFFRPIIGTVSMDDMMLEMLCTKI
# DAX1 inh-2 – DAX1 (NR0B1) inhibitors on StAR promoter, primary screen, cell-based, luminescence, SF-1 (NR5A1), full-length DAX-1; HEK293T StAR-luciferase reporter, SF-1/DAX-1 repression relief; AID 652010, 2013; inhibition, % at 6.8 µM; actives 1.1% (n = 370,000);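 active = inhibition above the mean over all tested compounds plus 3 SD, cut at about 3.6% in these data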;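 also: 0% = DAX-1 cells with DMSO and 100% = cells lacking DAX-1 with DMSO; higher inhibition means more luminescence from relief of DAX-1 repression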
# Wee1 degr inh – Wee1 degradation inhibitors, primary screen, cell-based, HeLa, Wee1K328M-luciferase, luminescence; reporter increase, % at 5 µM; actives 1.2% (n = 220,000); HeLa Luc-Wee1K328M stability; 100% = proteasome inhibitor MG132 effect; Wee1-like protein kinase (Homo sapiens), P30291;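 active = activation above the mean of all tested compounds plus 3 SD, set per screening run, cut at about 8.8% in these data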;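 also: cells exposed to compound for 20 h before luminescence read; 0% = DMSO alone and 100% = MG132 at 30 µM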
# Wee1 degr conf – Wee1 degradation inhibitors, confirmation, cell-based, HeLa, Wee1K328M-luciferase, luminescence, triplicate; actives 4% (n = 1,100); AID 1410, 2008; HeLa Luc-Wee1K328M degradation; vehicle 0%, proteasome-blocked wells 100%; shares compounds with Wee1 degr inh; activation, % at 5 µM; in the data active = activation above about 8.9%
# Active calls of the source: *; x = not tested or not shown; ! = not confirmed by another sample.
SMILES,hgDAF12 agonist,hcDAF-12 act,ssDAF-12 act,DAX1 inh-1,DAX1 inh-2,Wee1 degr inh,others
COC(=O)C1(C(=O)O)Cc2cc([N+](=O)[O-])ccc2N2CCCC21 (stereo unspecified),2,0,-2,0,0,x,
COc1ccc(Cc2cn(C)c(N)n2)cc1,0,0,-1,x,0,x,
CCOC(=O)[C@]12Cc3cc(C)ccc3[C@H]1N(C)C(=O)c1cc(OC)ccc12,0,0,-1,x,0,x,
NP(=O)(Nc1ccccc1)Nc1ccccc1,-3,-1,-1,0,0,x,
CCOc1ccc([N+](=O)[O-])cc1CNCCc1ccccc1,0,3,0,1,-1,11*,Wee1 degr conf=-2
CN1CCN(C(=O)COc2ccc(-c3nc4ccccc4s3)cc2)CC1,11*,5,0,-4,3.9*,-2,
COC(=O)C1=C(c2ccc(F)cc2F)C[C@@H]2CC[C@H]1N2C(=O)N1CCCCC1,-1,1,-1,1,-1,x,
COC(=O)C1=C(c2ccc(F)cc2OCc2ccccc2)C[C@@H]2CC[C@H]1N2C(=O)NCc1ccc(C(F)(F)F)cc1,-2,-2,-1,-2,0,x,
O=c1[nH]c(=S)n(C2CC2)c(O)c1/C=N/Nc1cccc2ccccc12,4,1,-1,-1,-1,8.9*,
COc1ccc(-c2cc(=NCCCCCC(=O)O)c3cc(C)ccc3o2)cc1,11*!,2,-1,1,2,17*,Wee1 degr conf=3
O=C(COc1ccccc1)N1CCN(C/C=C/c2ccccc2)CC1,-2,-1,-1,1,-1,1,
Cc1ccc(S(=O)(=O)N2Cc3cnnn3-c3ccccc3C2C#N)cc1 (stereo unspecified),2,2,0,0,0,x,
Cn1c(NN=O)nc2ccccc21,-5,-2,-1,0,-1,15*,Wee1 degr conf=2
CCN(CC)CCCN=Cc1c(O)n(-c2ccccc2F)c(=O)[nH]c1=O,0,-2,-1,1,0,36*,Wee1 degr conf=-1
O=c1[nH]c(=S)n(C2CC2)c(O)c1/C=N/Nc1ccccc1,0,2,-1,0,0,2,
CCCC1C(C#N)=C(N)Oc2c1c(=O)oc1ccccc21 (stereo unspecified),1,-2,-1,4.6*,1,-2,
O=c1[nH]c(=S)n(C2CCCCC2)c(O)c1/C=N/N1CCOCC1,-1,-1,-1,2,0,-3,
CC(C)(C)n1nnnc1C1CN=C(c2ccccc2)c2cc(Cl)ccc2N1 (stereo unspecified),2,-2,-1,x,0,x,
OCC[n+]1c2ccccc2nc2ccc(N3CCOCC3)cc21,-2,0,-1,x,-1,-3,
CCN1CCN(c2ncnc3ccc(Br)cc23)CC1,5,-1,-1,4.4*,0,3,
Cc1ccc2[nH]c(=S)n(-c3cccnc3)c(=O)c2c1,0,-1,-2,x,0,-4,
COc1ccccc1N1CCN(Cc2ccc(F)cc2)CC1,0,-1,-1,0,0,14*,Wee1 degr conf=3
O=C(COc1ccc(Cl)cc1)N1CCN(C/C=C/c2ccccc2)CC1,-1,-1,-1,0,1,17*,Wee1 degr conf=3
CCOc1ccc2[nH]c(=O)c(CN(CCO)C3(c4nnnn4C4CCCCC4)CCCCC3)cc2c1,0,0,-1,-1,0,0,
CC(=O)OC1(c2ccccc2)CC(C(C)(C)C)CN(C(C)(C)C)C1 (stereo unspecified),6,-1,-1,-1,0,14*,Wee1 degr conf=6
SMILES,hgDAF12 agonist,hcDAF-12 act,ssDAF-12 act,DAX1 inh-1,DAX1 inh-2,Wee1 degr inh,others
CC(C)C1C(C#N)=C(N)Oc2c1c(=O)oc1ccccc21 (stereo unspecified),-2,0,-1,0,4.0*,x,
CC(Cc1ccccc1)NC(=O)C(c1ccc(N)cc1)c1ccc(N)cc1 (stereo unspecified),-1,-2,-1,0,0,x,
C[C@]12CCC3C(CC[C@H]4C[C@H](O)CC[C@]34C)C1[C@@H](O)C[C@@H]2O (stereo partly specified),0,-1,-2,0,1,x,
NCC(O)c1cc(O)c(O)cc1F (stereo unspecified),-1,1,0,-1,1,x,
CC12CN3CC(C)(CN(C1)C3c1cccs1)C2O (stereo unspecified),0,-1,-2,0,1,13*,Wee1 degr conf=0
CC(C)(C)n1nnnc1C1CN=C(c2ccccc2)c2ccccc2N1 (stereo unspecified),11*,1,-1,x,1,x,
O=[N+]([O-])c1oc2ccc3ccccc3c2c1CCO,-1,-1,-2,-2,-3,x,
NS(=O)(=O)c1ccc(N=Nc2c(O)[nH]c(=S)[nH]c2=O)cc1,-3,0,-1,-1,0,1,
COc1cccc(OCc2cc(C(=O)N3C[C@H]4C[C@@H](C3)c3cccc(=O)n3C4)no2)c1,13*,5.6*,1.5*,3,1,x,
CC1(C)C2([N+](=O)[O-])CN3CC1([N+](=O)[O-])CN(C2)C3c1ccccn1 (stereo unspecified),-1,-1,-1,1,0,0,
O=c1c2ccccc2[nH]c(=S)n1-c1cccnc1,0,0,-1,x,2,9.7*,
COc1ccc2c(C)c(CCC(=O)N3C[C@H]4C[C@@H](C3)c3cccc(=O)n3C4)c(=O)oc2c1,4,-2,-1,5.7*,1,x,
O=C(C[N+]12CCC(CC1)C(CO)C2)c1ccc([N+](=O)[O-])cc1 (stereo unspecified),-2,-2,-1,4,0,14*,Wee1 degr conf=3
COc1cccc(-n2c(=S)[nH]c3ccccc3c2=O)c1,0,3,-2,-1,-1,4,
O=c1[nH]c(=S)[nH]c(O)c1N=Nc1ccc(OC(F)F)cc1,4,1,0,4.4*,2,0,
COc1ccc(C(c2nnnn2-c2c(C)cccc2C)N2CCC3(CC2)C(=O)NCN3c2ccccc2)cc1 (stereo unspecified),-2,-1,-1,x,-2,x,
